In PubChem BioAssay (EPA / NIEHS):
Inconclusive results are not listed. A structure can be active in one record and inactive in another. Activity calls are given as the source filed them. The calls were made as follows, unless noted: active = hit-call score of the fitted dose curve at least 0.9, where 1 is the maximum; inactive = score below 0.9.

Columns and labels:
[1] = biological target: Nucleoli Translocation, AR (gene 367) (UniProt P10275); assay: UPITT_HCI_U2OS_AR_TIF2_Nucleoli_Antagonist: University of Pittsburgh U2OS Androgen Receptor-Transcriptional Intermediary Factor 2 (AR-TIF2) Antagonism High Content Imaging Assay for Nucleoli Translocation (AID 2283997; active = hit-call score of the fitted dose curve at least 0.9, where 1 is the maximum)
Method in brief: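 An antagonist-mode imaging screen: engineered U2OS (AR-RFP, TIF2-GFP) exposed to 20 uM compound, 0.2% DMSO. Activity reflects nucleolar red fluorescence change relative to DHT baseline.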

[2] = biological target: Ratio of Nucleoli Translocation and Cytoplasm, AR (gene 367) (UniProt P10275); assay: UPITT_HCI_U2OS_AR_TIF2_Nucleoli_Cytoplasm_Ratio_Agonist: University of Pittsburgh U2OS Androgen Receptor-Transcriptional Intermediary Factor 2 (AR-TIF2) Agonism High Content Imaging Assay for Ratio of Nucleoli Translocation and Cytoplasm (AID 2284000; active = hit-call score of the fitted dose curve at least 0.9, where 1 is the maximum;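 also: hits raise the red nucleolar to cytoplasm ratio above vehicle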)
Method in brief: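 Primary screen at 20 uM final (0.2% DMSO), then triplicate confirmation and dose-response from 0.195 to 50 uM final (0.5% DMSO). Cells: U2OS with AR-RFP and TIF2-GFP. Endpoint is the nucleoli/cytoplasm red-fluorescence ratio, gain-of-signal vs DMSO.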

[3] = biological target: THRA (gene 7067) (UniProt P10827); assay: TOX21_TRA_COA_Agonist_Followup_ratio: Tox21 Thyroid Hormone Receptor alpha Agonism through Coactivator Recruitment Follow-Up Assay, Ratio (AID 2283948)
Method in brief: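 Read-out is the 520/495 nm emission ratio (ex 340 nm), scaled between DMSO-only wells as 0% and T3 wells as 100%. It reflects fluorescein-SRC-2 peptide recruitment to GST-TRα LBD detected via terbium anti-GST antibody.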

[4] = biological target: THRB (gene 7068) (UniProt P10828); assay: TOX21_TRB_BLA_Agonist_Followup_ratio: Tox21 Thyroid Hormone Receptor beta Agonism Beta-lactamase (BLA) Follow-Up Assay, Ratio (AID 2283954; active = hit-call score of the fitted dose curve at least 0.9, where 1 is the maximum)
Method in brief: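 Agonist mode: compounds (11-point, triplicate) incubated 18 h with HEK293T cells carrying GAL4-DBD/human TRβ-LBD and UAS-β-lactamase. Blue/green (460/530 nm) FRET ratio read after 2 h CCF4-AM loading; CellTiter-Glo viability run in the same plates.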

[5] = biological target: THRB (gene 7068) (UniProt P10828); assay: TOX21_TRB_COA_Agonist_Followup_ratio: Tox21 Thyroid Hormone Receptor beta Agonism through Coactivator Recruitment Follow-Up Assay, Ratio (AID 2283963)
Method in brief: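 GST-TRb LBD 5.0 nM + 0.10% BSA + cpd; add fluorescein-SRC-2 200 nM / Tb anti-GST Ab 2 nM; TR-FRET ex 340, em 520:495; norm DMSO 0%, T3 100%.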

[6] = biological target: Retinoic acid receptor RXR-alpha (Homo sapiens) (UniProt P19793); assay: TOX21_TR_RXR_BLA_Agonist_Followup_ratio: Tox21 Thyroid Hormone Receptor beta Retinoid X Receptor alpha (RXRa) Agonism Beta-lactamase (BLA) Follow-Up Assay, Ratio (AID 2283968; active = hit-call score of the fitted dose curve at least 0.9, where 1 is the maximum)
Method in brief: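 Agonist mode: compounds given to RXRa-bla HEK293T cells at 11 concentrations, triplicate, 16 h at 37C/5% CO2. Readout is the 460:530 nm blue/green ratio after 2 h substrate loading at room temperature; DMSO baseline, 9-cis retinoic acid control.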

[7] = TOX21_TR_RXR_BLA_Agonist_Followup_viability: Viability Assessment in the Tox21 Thyroid Hormone Receptor beta Retinoid X Receptor alpha (RXRa) Agonism Beta-lactamase (BLA) Follow-Up Assay (AID 2283970; active = hit-call score of the fitted dose curve at least 0.9, where 1 is the maximum)
Method in brief: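 CellTiter-Glo ATP luciferase read-out of cell viability, multiplexed with the beta-lactamase reporter run. RXRa-bla HEK293T cells in charcoal-stripped serum medium were exposed 16 h at 37C; data fitted both directions relative to DMSO.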

[8] = CCTE_Harrill_HTTr_Viability_MCF7: CCTE's 6-hour Cell Viability Assessment for the High-Throughput Transcriptomics (HTTr) Platform, in MCF-7 cells cultured in DMEM + 10% fetal bovine serum, Harrill Lab (AID 2284010)
Method in brief: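 Propidium iodide exclusion, imaged by high-content analysis, gauged viability after a six-hour exposure across eight concentrations. Cells were MCF-7 grown in DMEM with 10% fetal bovine serum; fits run in both directions against DMSO.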

[9] = CCTE_Harrill_HTTr_Apoptosis_MCF7: CCTE's 6-hour Apoptosis Assessment for the High-Throughput Transcriptomics (HTTr) Platform, in MCF-7 cells cultured in DMEM + 10% fetal bovine serum, Harrill Lab (AID 2284011)
Method in brief: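 MCF-7 cells in DMEM + 10% fetal bovine serum were exposed to chemicals for 6 hours over an eight-point dilution series. Caspase-3/7 activation was imaged by high content imaging with CellEvent Caspase 3/7 Green; bidirectional fitting used DMSO as baseline.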

[10] = CCTE_Harrill_HTTr_CellCount_MCF7: CCTE's Cell Proliferation Assessment for the High-Throughput Transcriptomics (HTTr) Platform, Harrill Lab (AID 2284012; active = hit-call score of the fitted dose curve at least 0.9, where 1 is the maximum;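 also: cells exposed to compound for six hours; intended direction is loss of nuclei count meaning fewer cells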)
Method in brief: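 Cell count from high-content imaging of Hoechst-labeled nuclei serves as viability/growth readout. Chemicals were applied to MCF-7 cells in eight concentrations for six hours, with fitting in both directions relative to DMSO.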

[11] = CCTE_Shafer_MEA_acute_spike_number: CCTE's Neural Acute Assay for Total Number of Spikes, Shafer Lab (AID 2284008)
Method in brief: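 Primary rat cortical neurons on 16-electrode MEA wells; on DIV 13 or 15, 40-min baseline then 40-min recording with compound (0.03-40 uM) at 37 C. Spikes detected at 8x rms noise; percent change versus baseline, DMSO as negative control.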

[12] = CCTE_Shafer_MEA_acute_firing_rate_mean: CCTE's Neural Acute Assay for Mean Firing Rate, Shafer Lab (AID 2284009);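 also: analyzed for loss of signal so actives lower firing rate relative to DMSO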
Method in brief: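 Spontaneous spiking of primary rat cortical networks, DIV 13/15, 37 C. Compound 0.03-40 uM, n ≥3 wells; 40 min baseline vs 40 min treated. Endpoint fitted in loss-of-signal direction against DMSO.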

[13] = CCTE_Shafer_MEA_acute_burst_number: CCTE's Neural Acute Assay for Single-Electrode Bursts, Shafer Lab (AID 2284013)
Method in brief: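 Burst totals were derived with adaptive spike detection (8x rms threshold) on filtered signals from rat cortical cultures; change relative to pre-treatment baseline after 40-min compound exposure (0.03-40 uM) was fitted in the negative direction against DMSO.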

[14] = TOX21_PR_LUC_Followup_Antagonist_viability: Viability Assessment in the Tox21 HEK293 Progesterone Receptor (PR) Antagonism Luciferase Follow-Up Assay (AID 2283940; active = hit-call score of the fitted dose curve at least 0.9, where 1 is the maximum)
Method in brief: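 Viability counter-readout: cellular ATP measured by luciferase luminescence after 16 h compound exposure at 37C of HEK293-PR-A-luc cells, which had been cultured in charcoal-stripped serum and seeded 5 h beforehand.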

[15] = TOX21_PR_LUC_Followup_Agonist_viability: Viability Assessment in the Tox21 HEK293 Progesterone Receptor (PR) Agonism Luciferase Follow-Up Assay (AID 2283941; active = hit-call score of the fitted dose curve at least 0.9, where 1 is the maximum;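 also: loss of signal means cytotoxicity so actives lower viability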)
Method in brief: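 Cytotoxicity counter-readout in the PR-A luciferase reporter line HEK293, with 16 h compound exposure at 37C after cells were cultured in charcoal-stripped serum. Cellular ATP quantified by CellTiter-Glo luminescence.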

[16] = tested on: DIO1 (gene 1733); assay: CCTE_GLTED_hDIO1: CCTE's human Deiodinase 1 (DIO1) Inhibition Assay, Great Lakes Toxicology and Ecology Division (GLTED) Lab (AID 2283987; active = hit-call score of the fitted dose curve at least 0.9, where 1 is the maximum;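 also: isolated human DIO1 enzyme in a cell-free setup rather than cells; enzyme activity read as free iodide liberated from substrate via Sandell-Kolthoff colorimetry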)
Method in brief: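 Cell-free human DIO1 enzyme was incubated with test chemical for 3 h, and iodide released from substrate was measured by Sandell-Kolthoff absorbance. Loss of signal versus DMSO baseline indicated inhibition; plates were run in triplicate.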

[17] = biological target: Ratio of Nucleoli Translocation and Cytoplasm, AR (gene 367) (UniProt P10275); assay: UPITT_HCI_U2OS_AR_TIF2_Nucleoli_Cytoplasm_Ratio_Antagonist: University of Pittsburgh U2OS Androgen Receptor-Transcriptional Intermediary Factor 2 (AR-TIF2) Antagonism High Content Imaging Assay for Ratio of Nucleoli Translocation and Cytoplasm (AID 2283999; active = hit-call score of the fitted dose curve at least 0.9, where 1 is the maximum;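 also: antagonists lower the DHT-driven ratio of nucleolar to cytoplasmic red signal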)
Method in brief: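 High-content imaging of red fluorescence ratio, nucleoli versus cytoplasm, in U2OS expressing AR-RFP and TIF2-GFP, fitted relative to DHT. Compounds tested once at 20 uM final, then 0.195 to 50 uM final in serial dilution.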

[18] = biological target: Thyroid hormone receptor alpha (Rattus norvegicus) + Thyroid hormone receptor beta (Rattus norvegicus) (UniProt P18113+P63059); assay: TOX21_TR_LUC_GH3_Agonist_Followup: Tox21 GH3 Thyroid Hormone Receptor Agonism Luciferase Follow-Up Assay (AID 2283939; active = hit-call score of the fitted dose curve at least 0.9, where 1 is the maximum)
Method in brief: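 Agonist-mode confirmatory run: 15 concentrations (5 nM to 92 uM final) on GH3 rat pituitary cells, 24 h at 37C/5% CO2, T3 as positive control. Luminescence read with ONE-Glo after 30 min.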

Measured: AC50

Chain of THRB (gene 7068) (P10828 whole entry, looked up, the tested form may be a part): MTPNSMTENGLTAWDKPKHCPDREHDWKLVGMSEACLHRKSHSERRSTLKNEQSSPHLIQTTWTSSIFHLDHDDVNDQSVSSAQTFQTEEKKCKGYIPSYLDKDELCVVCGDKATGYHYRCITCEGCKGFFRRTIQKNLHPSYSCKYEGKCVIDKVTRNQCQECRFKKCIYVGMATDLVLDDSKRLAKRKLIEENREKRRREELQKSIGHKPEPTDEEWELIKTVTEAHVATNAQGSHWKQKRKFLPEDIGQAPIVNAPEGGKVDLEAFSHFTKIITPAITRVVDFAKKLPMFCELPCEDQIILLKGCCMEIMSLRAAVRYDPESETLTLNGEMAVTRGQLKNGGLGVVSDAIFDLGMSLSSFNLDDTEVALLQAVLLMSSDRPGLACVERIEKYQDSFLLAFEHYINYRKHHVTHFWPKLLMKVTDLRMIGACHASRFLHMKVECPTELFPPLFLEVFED
Chain of THRA (gene 7067) (P10827 whole entry, looked up, the tested form may be a part): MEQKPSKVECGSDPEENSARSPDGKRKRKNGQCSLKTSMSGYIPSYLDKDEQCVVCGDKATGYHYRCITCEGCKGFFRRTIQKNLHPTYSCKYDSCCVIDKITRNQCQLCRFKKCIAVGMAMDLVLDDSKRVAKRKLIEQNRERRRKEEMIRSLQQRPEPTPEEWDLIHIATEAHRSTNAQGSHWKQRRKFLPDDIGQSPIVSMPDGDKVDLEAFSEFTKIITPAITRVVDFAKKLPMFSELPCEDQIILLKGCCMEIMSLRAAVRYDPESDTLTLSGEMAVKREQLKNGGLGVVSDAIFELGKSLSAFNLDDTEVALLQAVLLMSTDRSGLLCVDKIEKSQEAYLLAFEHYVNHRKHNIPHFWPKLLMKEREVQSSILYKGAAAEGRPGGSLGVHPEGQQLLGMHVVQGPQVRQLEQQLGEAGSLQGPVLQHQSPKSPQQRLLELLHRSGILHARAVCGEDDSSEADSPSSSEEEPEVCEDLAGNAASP
Chain of Ratio of Nucleoli Translocation and Cytoplasm, AR (gene 367) (P10275 whole entry, looked up): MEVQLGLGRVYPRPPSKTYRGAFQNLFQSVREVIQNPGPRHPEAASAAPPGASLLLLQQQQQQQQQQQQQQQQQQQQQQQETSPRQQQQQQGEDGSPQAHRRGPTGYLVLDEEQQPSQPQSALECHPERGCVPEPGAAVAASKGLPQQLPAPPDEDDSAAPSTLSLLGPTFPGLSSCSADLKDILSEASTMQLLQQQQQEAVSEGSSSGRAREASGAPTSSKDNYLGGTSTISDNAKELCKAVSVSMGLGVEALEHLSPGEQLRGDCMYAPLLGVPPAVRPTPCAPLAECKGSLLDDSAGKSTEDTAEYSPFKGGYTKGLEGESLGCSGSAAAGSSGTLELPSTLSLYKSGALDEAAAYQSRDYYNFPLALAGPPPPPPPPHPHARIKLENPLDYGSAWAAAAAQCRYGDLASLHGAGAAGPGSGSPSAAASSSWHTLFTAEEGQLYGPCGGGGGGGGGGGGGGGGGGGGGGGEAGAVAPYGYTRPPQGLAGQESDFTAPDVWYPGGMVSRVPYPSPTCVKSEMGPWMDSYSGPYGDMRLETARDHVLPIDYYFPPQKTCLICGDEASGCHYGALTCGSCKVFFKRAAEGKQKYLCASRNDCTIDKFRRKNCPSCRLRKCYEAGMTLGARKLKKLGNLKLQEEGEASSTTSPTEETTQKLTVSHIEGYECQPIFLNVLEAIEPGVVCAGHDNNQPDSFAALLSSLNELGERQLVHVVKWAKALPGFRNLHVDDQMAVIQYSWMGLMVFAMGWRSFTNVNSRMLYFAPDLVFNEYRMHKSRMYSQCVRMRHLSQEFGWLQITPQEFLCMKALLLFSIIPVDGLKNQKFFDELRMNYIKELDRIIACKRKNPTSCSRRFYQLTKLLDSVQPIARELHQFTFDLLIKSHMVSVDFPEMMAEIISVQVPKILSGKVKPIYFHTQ
Chain of Nucleoli Translocation, AR (gene 367) (P10275 whole entry, looked up): as above
Chain of Retinoic acid receptor RXR-alpha (Homo sapiens) (P19793 whole entry, looked up): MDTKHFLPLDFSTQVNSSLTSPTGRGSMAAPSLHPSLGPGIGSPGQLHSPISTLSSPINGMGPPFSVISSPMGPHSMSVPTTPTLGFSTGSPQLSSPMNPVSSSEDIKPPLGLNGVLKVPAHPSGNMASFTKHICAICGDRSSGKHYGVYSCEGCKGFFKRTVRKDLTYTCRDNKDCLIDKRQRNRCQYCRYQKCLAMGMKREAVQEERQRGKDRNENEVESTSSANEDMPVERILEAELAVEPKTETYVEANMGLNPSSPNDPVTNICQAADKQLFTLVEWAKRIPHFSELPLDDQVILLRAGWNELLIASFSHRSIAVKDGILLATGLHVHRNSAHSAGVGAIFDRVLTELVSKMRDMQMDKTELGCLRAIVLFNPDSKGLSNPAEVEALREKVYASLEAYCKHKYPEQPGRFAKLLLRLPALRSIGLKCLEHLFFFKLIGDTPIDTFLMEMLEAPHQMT
Chain of Thyroid hormone receptor alpha (Rattus norvegicus) + Thyroid hormone receptor beta (Rattus norvegicus) (P63059 whole entry, looked up): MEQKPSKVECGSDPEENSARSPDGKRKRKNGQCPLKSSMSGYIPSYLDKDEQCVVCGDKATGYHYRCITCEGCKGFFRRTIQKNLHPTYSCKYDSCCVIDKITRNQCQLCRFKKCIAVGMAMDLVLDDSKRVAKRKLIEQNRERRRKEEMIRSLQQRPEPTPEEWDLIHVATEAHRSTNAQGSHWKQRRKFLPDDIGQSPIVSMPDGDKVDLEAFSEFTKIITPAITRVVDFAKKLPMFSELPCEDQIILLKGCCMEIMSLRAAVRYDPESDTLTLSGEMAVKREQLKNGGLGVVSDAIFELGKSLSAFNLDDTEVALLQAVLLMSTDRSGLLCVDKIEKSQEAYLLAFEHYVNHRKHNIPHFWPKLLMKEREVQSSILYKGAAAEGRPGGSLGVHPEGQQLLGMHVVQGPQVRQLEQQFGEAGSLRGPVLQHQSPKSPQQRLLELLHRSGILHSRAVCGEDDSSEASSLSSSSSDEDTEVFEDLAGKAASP
Chain of Thyroid hormone receptor alpha (Rattus norvegicus) + Thyroid hormone receptor beta (Rattus norvegicus) (P18113 whole entry, looked up): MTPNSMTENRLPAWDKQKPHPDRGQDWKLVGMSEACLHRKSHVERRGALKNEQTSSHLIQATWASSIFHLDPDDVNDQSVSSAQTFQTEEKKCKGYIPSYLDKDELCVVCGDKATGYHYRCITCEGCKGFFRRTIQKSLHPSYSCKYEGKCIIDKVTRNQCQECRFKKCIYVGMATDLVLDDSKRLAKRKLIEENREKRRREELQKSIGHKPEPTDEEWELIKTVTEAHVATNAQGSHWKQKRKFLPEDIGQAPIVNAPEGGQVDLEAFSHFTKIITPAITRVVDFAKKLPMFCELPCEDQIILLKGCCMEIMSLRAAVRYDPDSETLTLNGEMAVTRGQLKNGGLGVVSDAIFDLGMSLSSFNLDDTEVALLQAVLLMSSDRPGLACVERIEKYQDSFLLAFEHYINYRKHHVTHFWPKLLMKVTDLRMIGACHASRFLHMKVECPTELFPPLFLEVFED

CCCCCCCCCCCCCOS(=O)(=O)O
inactive: [1] | [2]

Nc1ccc(S(N)(=O)=O)cc1
inactive: [3] | [4] | [5] | [6] | [7] | [8] | [9] | [10]

CCN(CC)c1ccc(C(=C2C=CC(=[N+](CC)CC)C=C2)c2ccc(S(=O)(=O)O)cc2S(=O)(=O)[O-])cc1
inactive: [1] | [2]

CN(C)C(=N)N=C(N)N
inactive: [11] | [12] | [8] | [9] | [10] | [13]

C#C[C@]1(O)CC[C@H]2[C@@H]3CCC4=Cc5oncc5C[C@]4(C)[C@H]3CC[C@@]21C
inactive: [14] | [15] | [8] | [9] | [10]

CCCc1c(OCCCOc2ccc(OCC(=O)O)cc2)ccc(C(C)=O)c1O
inactive: [14] | [15] | [8] | [9] | [10]

CCCCCCCCCCCCCC(=O)O
inactive: [8] | [9] | [10]
active: [16] 166 µM

CCCCC(CC)COC(=O)/C=C\C(=O)OCC(CC)CCCC (stereo unspecified)
inactive: [1] | [17] | [2] | [8] | [9] | [10]

CC(=O)OCCC(C)CC(C)(C)C (stereo unspecified)
inactive: [18] | [3] | [4] | [5] | [6] | [11] | [12] | [13]

C=CCOC(=O)CCC1CCCCC1
inactive: [11] | [12] | [8] | [9] | [10] | [13]

CCCCCCCCC=O
inactive: [11] | [12] | [8] | [9] | [13]

CC(CCO)CCCC(C)(C)O (stereo unspecified)
active: [18] 1.44 µM
inactive: [3] | [5] | [6]

c1ccc2[nH]ccc2c1
active: [9] 55.3 µM
inactive: [1] | [17] | [2] | [8] | [9] | [10]

COC(=O)C1=C(C)NC(C)=C(C(=O)OCCN(C)Cc2ccccc2)C1c1cccc([N+](=O)[O-])c1 (stereo unspecified)
inactive: [14] | [15] | [8] | [9]

CCCCCCCCCCCCCCCC(=O)OC[C@H](O)[C@H]1OC(=O)C(O)=C1O
active: [16] 89.6 µM
inactive: [1] | [17] | [2]
